Data on 44 molecules can be found in PubChem BioAssay (Tox21).

Records with an inconclusive call do not appear. Values without a mark were called inactive. Activity calls are given as the source filed them. The call rests on the fitted dose curve; in most records, active means well fitted curve in the direction sought with a large enough effect in the repeat runs; inconclusive means weak or mixed curves; inactive means no such curve, though single readings can be large; an effect the other way counts as inactive or inconclusive.

Experiment [1] in a line: qHTS assay to identify small molecule agonists of the RXR signaling pathway - cell viability counter screen (AID 1159529). Further: nearly all actives have a fitted effect of over 50% in size. Further: potency means the concentration at half of the fitted maximal effect. The settings on record: RXR-alpha-bla HEK293T viability, CellTiter-Glo, 16 h; series mostly up to 76.8 µM. Put shortly: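 RXR-alpha-UAS-bla HEK 293T cells in medium with 2% charcoal-stripped FBS were pre-incubated 5 hr, then compound-treated 16 hr at 37 C. Viability was read by CellTiter-Glo luminescence in the same wells as the beta-lactamase assay, with tetraoctyl ammonium bromide as positive control.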
(qHTS replaces the single test concentration by a dilution series.)

The nature of experiment [2]: qHTS assay to identify small molecule antagonists of the retinoid acid receptor (RAR) signaling pathway - cell viability counter screen (AID 1159551). Further: nearly all actives have a fitted effect of over 35% in size. The settings on record: C3RL4 cells viability, ATP luminescence (CellTiter-Glo), 6 h; series mostly up to 92.4 µM. In outline: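 Cells (C3RL4) are plated, incubated overnight, dosed with compound in DMSO, then given retinol at 1 uM final. After 6 h at 37 C, CellTiter-Glo is added and luminescence read following 30 min at room temperature.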

The nature of experiment [3]: qHTS assay to identify small molecule antagonists of the retinoic acid receptor (RAR) signaling pathway (AID 1159552; further: nearly all actives have a fitted effect of over 50% in size; further: potency means the concentration at half of the fitted maximal effect). The settings on record: C3RL4 RARE luciferase reporter, retinol-stimulated, 6 h; series mostly up to 92.4 µM. In outline:
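Retinol signaling pathway inhibitors screened in C3RL4 RARE-luciferase reporter cells seeded overnight at 37 C, then compounds added with 1 uM (final) retinol as pathway substrate. After 6 hr at 37 C, luciferase luminescence read after 30 min at room temperature.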

Experiment [4] is described as follows: qHTS assay to identify small molecule agonists of the retinoic acid receptor (RAR) signaling pathway (AID 1159553). The settings on record: C3RL4 RARE luciferase reporter, agonist, 6 h; series mostly up to 73.3 µM. In outline:
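Seed C3RL4 reporter cells at 1,000 per well and incubate overnight at 37 C. Add compounds in DMSO, incubate 6 hr. Add luciferase reagent, wait 30 min at room temperature, read luminescence.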
On the % scale 0 is the no-effect control and ±100 the full control effect.

For `CCn1nc(C)c2c1C(=O)NCC(c1ccc(O)cc1)=N2`, the Potency result in experiment [1] is “inactive”.

With `Cc1ccc(Nc2nccc(N(C)c3ccc4c(C)n(C)nc4c3)n2)cc1S(N)(=O)=O`, the Potency entry in experiment [1] and in experiment [2] was “inactive” in each case.

`C=CCOC(=O)/C=C\C(=O)OCC=C`: the Potency entry in experiment [1] and in experiment [2] was “inactive” each time.

As to `Cc1c(C(=O)NN2CCCCC2)nn(-c2ccc(Cl)cc2Cl)c1-c1ccc(Cl)cc1`, the Potency result in experiment [1] and in experiment [2] was “inactive” throughout.

As for `CC1C2CC(CC2C2CCCC(O)C2)C1(C)C` (configuration not stated), the Potency in experiment [1] is 38.9 µM (active).

Turning to `Oc1cc(O)c(Cl)cc1Cl`, the Potency result in experiment [1] was “inactive”.

Turning to `O=C1NCCN1`, the Potency entry in experiment [1] and in experiment [2] was “inactive” each time.

As for `CCCCCCCC/C=C\CCCCCCCC(=O)OC`, the Potency result in experiment [1] and in experiment [2] was “inactive” in each case.

For `COc1ccc([C@@H]2Sc3ccccc3NC(=O)[C@@H]2O)cc1`, the Potency result in experiment [1] and in experiment [2] was “inactive” throughout.

For the molecule `Cc1cc(C(=C2C=CC(=Nc3ccc(S(=O)(=O)O)cc3S(=O)(=O)O)C=C2)c2ccc(Nc3ccc(S(=O)(=O)O)cc3)cc2)ccc1N`, the Potency result in experiment [1] and in experiment [2] was “inactive” each time.

Regarding `CC1CN(c2cc3c(cc2F)c(=O)c(C(=O)O)cn3-c2ccc(F)cc2F)CCN1` (configuration not stated), the activity change, negative = cytotoxicity was -4.54% [at 6.97 µM] in experiment [1] and 0.772% [at 8.39 µM] in experiment [2].

As to `CCn1cc(C(=O)O)c(=O)c2cc(F)c(N3CCNCC3)nc21`, in experiment [1], the Potency entry was “inactive”.

For the molecule `CC(Cl)C(Cl)Cl` (configuration not stated), the Potency result in experiment [1] was “inactive”.

`O=S(=O)(c1ccccc1)c1ccc(Cl)cc1`: in experiment [1], the Potency result is “inactive”.

`O=[N+]([O-])c1cccc(S(=O)(=O)NCCNS(=O)(=O)c2cccc([N+](=O)[O-])c2)c1`: the Potency entry in experiment [1] and in experiment [2] was “inactive” throughout.

On to `C[C@@H]1C[C@H]2[C@@H]3CCC4=CC(=O)C=C[C@]4(C)[C@@]3(F)[C@@H](O)C[C@]2(C)[C@@]1(O)C(=O)CO`, for which the Potency result in experiment [1] and in experiment [2] was “inactive” each time.

As for `N#C[C@@H]1C[C@@H]2C[C@@H]2N1C(=O)[C@@H](N)C12CC3CC(CC(O)(C3)C1)C2`, the Potency entry in experiment [1] and in experiment [2] was “inactive” each time.

With `CCCCCCOC(=O)CCCCCCCC(=O)OCCCCCC`, in experiment [1], the Potency entry was “inactive”.

Regarding `CCOCCn1c(C2CCN(CCc3ccc(C(C)(C)C(=O)O)cc3)CC2)nc2ccccc21`, the Potency entry in experiment [1] and in experiment [2] was “inactive” in each case.

Consider `CO[Si](C)(OC)OC`, for which the Potency result in experiment [1] and in experiment [2] was “inactive” throughout.

As to `C=CC(C)=CCC=C(C)C`, the Potency result in experiment [1] and in experiment [2] was “inactive” throughout.

Take `CCCC(=O)O[C@]1(C(=O)COC(=O)CC)CC[C@H]2[C@@H]3CCC4=CC(=O)CC[C@]4(C)[C@H]3[C@@H](O)C[C@@]21C`: the activity change, negative = cytotoxicity in experiment [1] is 2.05% [at 15.8 µM]; in experiment [2], -1.52% [at 19 µM].

`CC(=O)CC(c1ccc([N+](=O)[O-])cc1)c1c(O)c2ccccc2oc1=O` (configuration not stated): the Potency entry in experiment [1] and in experiment [2] was “inactive” each time.

For `COC(OC)(C(=O)c1ccccc1)c1ccccc1`, the Potency entry in experiment [1], in experiment [2] and in experiment [3] was “inactive” in each case.

In the case of `Nc1ccc(C(=O)OCCCOC(=O)c2ccc(N)cc2)cc1`, the Potency entry in experiment [1], in experiment [2] and in experiment [3] was “inactive” throughout.

Turning to `[O]=[Bi]`, the activity change, negative = cytotoxicity was 0.795% [at 6.97 µM] in experiment [1] and -0.124% [at 8.39 µM] in experiment [2]. The activity, negative = inhibition in experiment [3] is 92.1% [at 8.39 µM].

On to `O=C(O)c1cccc(O)c1`, for which the Potency entry in experiment [1], in experiment [2], in experiment [3] and in experiment [4] was “inactive” in each case.

Turning to `O=C(N[C@@H](c1ccccc1)[C@@H]1CCCCN1)c1cccc(C(F)(F)F)c1Cl`, the Potency result in experiment [1] and in experiment [2] was “inactive” in each case.

In the case of `CC(CCO)CCc1ccccc1` (configuration not stated), the Potency entry in experiment [1] and in experiment [2] was “inactive” in each case.

Consider `CC1=C(C=O)C(C)(C)CCC1`, for which the Potency entry in experiment [1] and in experiment [2] was “inactive” each time.

For the molecule `O=S1OCCO1`, the Potency entry in experiment [1] and in experiment [2] was “inactive” in each case.

As to `CCCCCCCCCCOS(=O)(=O)O`, the Potency entry in experiment [1], in experiment [2], in experiment [3] and in experiment [4] was “inactive” in each case.

For the molecule `Nc1ccc(S(=O)(=O)O)c(N)c1`, the Potency entry in experiment [1] and in experiment [2] was “inactive” in each case.

Take `O=C(c1ccc(O)cc1)c1ccc(Cl)cc1`: the Potency entry in experiment [1], in experiment [2] and in experiment [3] was “inactive” each time.

Take `COC(=O)c1cc(Cl)ccc1NS(=O)(=O)C(F)(F)F`: the Potency entry in experiment [1], in experiment [2] and in experiment [3] was “inactive” throughout.

Consider `CC(C)C(=O)O`, for which the Potency entry in experiment [1], in experiment [2] and in experiment [3] was “inactive” each time.

With `CCCCC(=O)O[C@]1(C(=O)CO)[C@@H](C)C[C@H]2[C@@H]3CCC4=CC(=O)C=C[C@]4(C)[C@@]3(F)[C@@H](O)C[C@@]21C`, the Potency entry in experiment [1] and in experiment [2] was “inactive” each time. Besides, the Potency in experiment [3] is 61.1 µM (active).

For `Nc1nccs1`, the Potency result in experiment [1] and in experiment [2] was “inactive” throughout.

For `CCC(C)(O)CCC=C(C)C` (configuration not stated), the Potency entry in experiment [1] and in experiment [2] was “inactive” in each case.

In the case of `CC(C)(CCl)c1ccccc1`, the Potency entry in experiment [1], in experiment [2] and in experiment [3] was “inactive” each time.

On to `N#C/C(=C1\SCC(c2ccccc2Cl)S1)n1ccnc1` (configuration not stated), for which the Potency entry in experiment [1], in experiment [2], in experiment [3] and in experiment [4] was “inactive” in each case.

Turning to `CCCCC(CC)COC(=O)COc1ccc(Cl)cc1C` (configuration not stated), the Potency result in experiment [1] and in experiment [2] was “inactive” throughout.

For `O=C(NCCCN1CCOCC1)c1ccc(Cl)cc1`, the Potency entry in experiment [1], in experiment [2] and in experiment [3] was “inactive” throughout.

In the case of `Cc1nccn1-c1ccc(Sc2cccc(C3(C(N)=O)CCOCC3)c2)cc1`, the Potency entry in experiment [1] and in experiment [2] was “inactive” each time. For the same molecule, the Potency in experiment [3] is 9.69 µM (active).
